Screening data deposited in PubChem BioAssay by Broad Institute.
The sample as a whole holds a higher share of hits than the screen did.
Tgondii IFNg = T. gondii growth inhibition under IFN-gamma; Toxoplasma gondii growth in IFN-gamma-treated host cells; hits give low values; activity change, negative = inhibition, % (test concentration not listed); 69,000 compounds, 3.8% hits; in the data active = activity change below about -70%, passing the limit was not always enough;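 also: host cells are HeLa cells infected with Toxoplasma gondii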
An asterisk follows results filed as active; ! = not active in a repeat.

Screening Cc1oc(-c2ccc(C(=O)NCc3ccccn3)cc2)nc1CN1CCN(c2ccccc2)CC1 returned Tgondii IFNg -29.
`Cc1oc(-c2ccccc2)nc1Cc1noc(COc2ccccc2)n1` gave Tgondii IFNg -36.
CC(C)n1nc(Cn2cccn2)c2c1CN(CCO)C2 was read as Tgondii IFNg 3.
Cc1nc(-c2ccc(Cl)cc2)sc1CCNC(=O)C(=O)Nc1cccc(F)c1 was read as Tgondii IFNg -12.
`O=C(CN1CCCC(O)(Cn2cnc3ccccc32)C1)Nc1ccc2c(c1)OCO2` (stereo unspecified) gave Tgondii IFNg 38.
`CN(C)CCCN1c2ccccc2Sc2ccc(Cl)cc21` gave Tgondii IFNg -81*!.
Screening Cc1ccc(SCc2ccccc2C(=O)Nc2cc(Cl)ccc2O)cc1 returned Tgondii IFNg -75*.
N#Cc1ccc(-c2ccc(C3[C@@H]4CN(C(=O)C5CCCCC5)C[C@H]3N4)cc2)cc1 (stereo partly specified) was read as Tgondii IFNg -46.
For C=CCN1C(=O)CC2(CCN(C(=O)c3cnc(C)cn3)CC2)c2ccccc21 the results were Tgondii IFNg 6.
Screening Cc1nn(C)cc1-c1ccnc(NC[C@@H]2CCCO2)n1 returned Tgondii IFNg 2.
Cc1ccc(-c2nnc(-c3nc(NCc4ccccc4F)c4ccccc4n3)o2)cc1 was read as Tgondii IFNg 66.
CCn1ccnc1CN1CCCN(c2ccccc2C)CC1 was read as Tgondii IFNg -10.
For Cc1oc(-c2ccc(NC(=O)c3ccc(F)c(F)c3)cc2)nc1Cn1cccn1 the results were Tgondii IFNg -46.
CNCCCN1c2ccccc2CCc2ccccc21 was read as Tgondii IFNg -83*!.
O=c1[nH]c2cc3c(cc2cc1CNc1ccc(N2CCCCC2)cc1)CCC3 was read as Tgondii IFNg -99*.
For COc1ccc(-c2nc3c(s2)CN(C(=O)Nc2cc(C)ccc2C)CC3)cc1 the results were Tgondii IFNg 78.
`O=C(Nc1ccccc1)c1c(O)c2cccnc2n(-c2cccc(F)c2)c1=O` gave Tgondii IFNg 49.
Screening N#CCCn1nc(-c2cccnc2)oc1=O returned Tgondii IFNg 52.
`O=C(/C=C/c1ccccc1)NC(NC(=S)Nc1cccc2cccnc12)C(Cl)(Cl)Cl` (stereo unspecified) gave Tgondii IFNg -36.
For CC(C)NC(=O)N1CCC(c2nnc3ccc(C(=O)Cc4ccccn4)cn23)C1 (stereo unspecified) the results were Tgondii IFNg 3.
`CSc1nncc(-c2ccc(Cl)cc2)n1` gave Tgondii IFNg -41.
O=C(Cc1ccccn1)N1CC[C@H](O)[C@@H]1Cc1ccncc1 was read as Tgondii IFNg -50.
`Nc1cccc2nc3ccccc3cc12` gave Tgondii IFNg -99*.
`C[C@@H](Oc1ccc2[nH]nc(/C=C/c3cnn(CCO)c3)c2c1)c1c(Cl)cncc1Cl` gave Tgondii IFNg -75*.
For CC(C)(C)c1ccc2c(c1)OCCOCCOCCOCCO2 the results were Tgondii IFNg -21.
For Cc1nc(CCNC(=O)C2=NNC(=O)CC2)nc2c1CCCC2 the results were Tgondii IFNg 21.
`COc1ccccc1CC(=O)N1CCCC2(CNC(=O)O2)C1` (stereo unspecified) gave Tgondii IFNg -1.
For CC1CCCCN1S(=O)(=O)c1ccc2c(c1)CCC(=O)N2CC(=O)Nc1ccc2c(c1)OCCO2 (stereo unspecified) the results were Tgondii IFNg -12.
`CCN(CC)C[C@@H]1OC[C@@H]2CCN(C(=O)c3ccccn3)C[C@@H]21` gave Tgondii IFNg -10.
For Cc1noc(C)c1CN1Cc2ncn(CC(C)C)c2C(C(=O)O)C1 (stereo unspecified) the results were Tgondii IFNg -2.
For CN(C)C(=O)COCc1ncn2c1CN(c1ncc(F)cn1)CCC2 the results were Tgondii IFNg -5.
Screening O=C(O)C1CC2(CCNCC2)CN1C(=O)CCc1ccc(F)cc1 (stereo unspecified) returned Tgondii IFNg 1.
For O=C(O)c1cc2nc3c(c(C(F)(F)F)n2n1)CCC3 the results were Tgondii IFNg -34.
Screening Cc1cnc(-n2cnnc2)c(-c2ccc(S(C)(=O)=O)cc2)c1 returned Tgondii IFNg 2.
For NC(=O)N/N=C/c1ccc(Oc2ccc(F)cc2)cc1 the results were Tgondii IFNg 19.
Screening COc1cc(NC(=O)Nc2ccc(Cl)cc2)c(-n2c(C)ccc2C)cc1OC returned Tgondii IFNg 166.
For CN(CCn1cccn1)c1nc(-c2cccnc2)nc2c1cnn2C the results were Tgondii IFNg -40.
`O=c1cc(Nc2ccc(OC(F)(F)F)cc2)c2ccccc2o1` gave Tgondii IFNg -102*.
Screening COc1ccc(N(Cc2nc(-c3ccccc3)oc2C)S(=O)(=O)c2ccccc2)cc1 returned Tgondii IFNg -45.
Screening Cc1ccccc1C(=O)NCCc1sc(-c2ccc(Cl)cc2)nc1C returned Tgondii IFNg -56.
Screening CN(C)c1ccc(C(=O)NCCCCCCC(=O)NO)cc1 returned Tgondii IFNg -88*!.
CC(=O)c1cc([N+](=O)[O-])c(Sc2ccc(F)cc2F)s1 was read as Tgondii IFNg -72*.
CCOc1ccccc1-c1ccccc1NC(=O)c1cc(-c2ccc(F)cc2)no1 was read as Tgondii IFNg -9.
Screening COc1ccc2[nH]c3c(c2c1)CCNC31C(=O)N(C)c2ccccc21 (stereo unspecified) returned Tgondii IFNg 311.
Cc1nnc(-c2ccccc2/C=C/c2ccccc2)o1 was read as Tgondii IFNg -32.
Cc1ccc(CN2CC[C@@H]3C[C@H](C(=O)NCc4ccccn4)O[C@H]3C2)o1 was read as Tgondii IFNg -13.
`CN(C)C(=O)N1CC(=O)NCC12CCN(C(=O)Nc1ccccc1)C2` (stereo unspecified) gave Tgondii IFNg 5.
CCOC(=O)C(C)NC(=O)c1cc(-c2cccnc2)n[nH]1 (stereo unspecified) was read as Tgondii IFNg 12.
Screening O=C(Nc1ccc([N+](=O)[O-])cc1Cl)c1cc(Cl)ccc1O returned Tgondii IFNg -76*!.
Screening CCc1nc2cc(NC(=O)COc3ccccc3-c3nc(C)no3)ccc2n1CC returned Tgondii IFNg -74*.
For CC(C)(C)OC(=O)Nc1cc(-c2cn[nH]c2C2CCCN(C(=O)OC(C)(C)C)C2)ccn1 (stereo unspecified) the results were Tgondii IFNg -102*.
CC(C)NC(=O)N1CCC(c2nnc3ccc(C(=O)CC4CCOCC4)cn23)C1 (stereo unspecified) was read as Tgondii IFNg -40.
Screening CC(C)N(C(=O)NC(=O)c1csnn1)C(C)C returned Tgondii IFNg 12.
Screening CCOC(=O)N1CCC2(CC1)OC(=O)C(C)=C2C(=O)NCCN1CCCCCC1 returned Tgondii IFNg 56.
Screening COc1ccc(-c2nc(Nc3ccc(F)cc3)c3ccccc3n2)cc1 returned Tgondii IFNg -28.
`COc1ccc(CNC(=O)Cn2ncc3c(N4CCCCC4)ncnc32)cc1OC` gave Tgondii IFNg 170.
CC1(C(=O)N2CCC3(C2)c2ccccc2S(=O)(=O)N3Cc2ccc(F)cc2)CC1 (stereo unspecified) was read as Tgondii IFNg 5.
`C[C@@H]1CN([C@@H](C)CO)C(=O)c2cccc(NC(=O)c3nc4ccccc4s3)c2O[C@@H]1CN(C)C(=O)Nc1ccc2c(c1)OCO2` gave Tgondii IFNg -43.
Screening CCOc1cccc(CC(=O)N2CCc3c([nH]c4ccccc34)C2c2cccnc2)c1OCC (stereo unspecified) returned Tgondii IFNg 11.
For CCOc1ccccc1-c1nc(CN(c2ccc(OC)cc2)S(=O)(=O)c2ccc(C)cc2)c(C)o1 the results were Tgondii IFNg -19.
